Measured values reported in paper PMC11006913.

biological target: T1, SIX6 (Homo sapiens, UniProt O95475 114-200, L143M); test: PBM; 200 nM protein, PBS; details: dsDNA, one strand shown
T1 sequence: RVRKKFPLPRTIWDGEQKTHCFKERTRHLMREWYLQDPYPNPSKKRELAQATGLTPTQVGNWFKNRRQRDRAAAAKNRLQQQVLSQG

For CCAGTGCG, which binding signal is on record?
Its binding signal is 8.99 upbm affinity estimate (log intensity, higher = more binding, comparable within an allelic series).

For GATATCCA, which binding signal is on record?
Its binding signal is 10.9 upbm affinity estimate (log intensity, higher = more binding, comparable within an allelic series).

How did the binding signal turn out when ATATCATG was run?
The binding signal was 10.9 upbm affinity estimate (log intensity, higher = more binding, comparable within an allelic series).

With CATGATCA as the sequence, how does the binding signal read?
The binding signal was 10.4 upbm affinity estimate (log intensity, higher = more binding, comparable within an allelic series).

With GTGATATA as the sequence, how does the binding signal read?
The binding signal was 10.9 upbm affinity estimate (log intensity, higher = more binding, comparable within an allelic series).

GGCCCCAA was tested. Which binding signal did it give?
The binding signal was 8.92 upbm affinity estimate (log intensity, higher = more binding, comparable within an allelic series).

With AGTATCAT as the sequence, how does the binding signal read?
The binding signal was 11 upbm affinity estimate (log intensity, higher = more binding, comparable within an allelic series).

How did the binding signal turn out when AGGGTATC was run?
The binding signal was 11 upbm affinity estimate (log intensity, higher = more binding, comparable within an allelic series).

With AGGGCCCG as the sequence, how does the binding signal read?
The binding signal was 8.93 upbm affinity estimate (log intensity, higher = more binding, comparable within an allelic series).

GGCCTCCA was tested. Which binding signal did it give?
The binding signal was 8.87 upbm affinity estimate (log intensity, higher = more binding, comparable within an allelic series).

How did the binding signal turn out when ACTGCCGG was run?
Its binding signal is 9.15 upbm affinity estimate (log intensity, higher = more binding, comparable within an allelic series).

For GGCCCCGA, which binding signal is on record?
The binding signal was 8.93 upbm affinity estimate (log intensity, higher = more binding, comparable within an allelic series).

Which binding signal does the source give for GCCAGTCC here?
Its binding signal is 8.89 upbm affinity estimate (log intensity, higher = more binding, comparable within an allelic series).

With GCAGTGGC as the sequence, how does the binding signal read?
Its binding signal is 8.94 upbm affinity estimate (log intensity, higher = more binding, comparable within an allelic series).

GCGCTGCC was tested. Which binding signal did it give?
Its binding signal is 8.76 upbm affinity estimate (log intensity, higher = more binding, comparable within an allelic series).

How did the binding signal turn out when CCGGCGCC was run?
Its binding signal is 8.85 upbm affinity estimate (log intensity, higher = more binding, comparable within an allelic series).

Which binding signal does the source give for CAGGGCGC here?
Its binding signal is 9.04 upbm affinity estimate (log intensity, higher = more binding, comparable within an allelic series).

For CCCCGAGG, which binding signal is on record?
The binding signal was 9.07 upbm affinity estimate (log intensity, higher = more binding, comparable within an allelic series).

How did the binding signal turn out when AGCTCCGC was run?
Its binding signal is 9.08 upbm affinity estimate (log intensity, higher = more binding, comparable within an allelic series).

GATATCAC was tested. Which binding signal did it give?
Its binding signal is 11.1 upbm affinity estimate (log intensity, higher = more binding, comparable within an allelic series).

For GATACCCC, which binding signal is on record?
Its binding signal is 11.2 upbm affinity estimate (log intensity, higher = more binding, comparable within an allelic series).

ACTGATAC was tested. Which binding signal did it give?
Its binding signal is 10.9 upbm affinity estimate (log intensity, higher = more binding, comparable within an allelic series).

With ATATACAC as the sequence, how does the binding signal read?
Its binding signal is 10.9 upbm affinity estimate (log intensity, higher = more binding, comparable within an allelic series).

With CGGCCTTC as the sequence, how does the binding signal read?
Its binding signal is 8.77 upbm affinity estimate (log intensity, higher = more binding, comparable within an allelic series).

With CCGGGGCC as the sequence, how does the binding signal read?
Its binding signal is 9.04 upbm affinity estimate (log intensity, higher = more binding, comparable within an allelic series).

With AGCGGCGC as the sequence, how does the binding signal read?
Its binding signal is 8.98 upbm affinity estimate (log intensity, higher = more binding, comparable within an allelic series).

Which binding signal does the source give for CGGTATCA here?
The binding signal was 11 upbm affinity estimate (log intensity, higher = more binding, comparable within an allelic series).

For GTATCAAA, which binding signal is on record?
Its binding signal is 11.2 upbm affinity estimate (log intensity, higher = more binding, comparable within an allelic series).

How did the binding signal turn out when CAGTGGCC was run?
Its binding signal is 8.95 upbm affinity estimate (log intensity, higher = more binding, comparable within an allelic series).

GATATCTA was tested. Which binding signal did it give?
The binding signal was 10.9 upbm affinity estimate (log intensity, higher = more binding, comparable within an allelic series).

CCCTCTGC was tested. Which binding signal did it give?
Its binding signal is 9.06 upbm affinity estimate (log intensity, higher = more binding, comparable within an allelic series).

How did the binding signal turn out when CGGCGGAA was run?
Its binding signal is 8.9 upbm affinity estimate (log intensity, higher = more binding, comparable within an allelic series).

How did the binding signal turn out when CAGTATCA was run?
Its binding signal is 10.7 upbm affinity estimate (log intensity, higher = more binding, comparable within an allelic series).

CGCAAGCG was tested. Which binding signal did it give?
The binding signal was 9.01 upbm affinity estimate (log intensity, higher = more binding, comparable within an allelic series).

Which binding signal does the source give for AGGCGCCC here?
The binding signal was 8.63 upbm affinity estimate (log intensity, higher = more binding, comparable within an allelic series).

Which binding signal does the source give for CCGCCAGC here?
Its binding signal is 9.02 upbm affinity estimate (log intensity, higher = more binding, comparable within an allelic series).

ATGGCCGC was tested. Which binding signal did it give?
The binding signal was 8.74 upbm affinity estimate (log intensity, higher = more binding, comparable within an allelic series).

GGATATCA was tested. Which binding signal did it give?
The binding signal was 11.1 upbm affinity estimate (log intensity, higher = more binding, comparable within an allelic series).

How did the binding signal turn out when CTCGATAC was run?
The binding signal was 10.6 upbm affinity estimate (log intensity, higher = more binding, comparable within an allelic series).

With CGCAGCGC as the sequence, how does the binding signal read?
Its binding signal is 9.12 upbm affinity estimate (log intensity, higher = more binding, comparable within an allelic series).
